Records with an inconclusive call do not appear. Entries that show only a call come without a potency. Values without a mark were called inactive. Activity calls are given as the source filed them. Calls come from the whole dose curve; as a rule, active = well fitted cell-killing curve with a large enough effect; inconclusive = small, poorly fitted or top-dose-only effect, or effect the other way; inactive = no such curve, though single readings can be large or run the other way.
Potency is the fitted concentration of half-maximal effect.

A short description of the assay: Viability qHTS for spleen associated tyrosine kinase inhibitor (SYKi) drug resistant MV4-11 cells (AID 1963824). Note: nearly all actives have a fitted effect of over 35% in size. As to conditions: SYKi-resistant MV4-11 viability, CellTiter-Glo, 72 h; series mostly up to 45 µM. The essentials: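 SYK-inhibitor-resistant MV4-11 AML cells were seeded at 500 per well onto compound and cultured 72 hours (37 °C, 5% CO2). CellTiter-Glo was then added, and after 10 min at room temperature, luminescence gave viability.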
(qHTS replaces the single test concentration by a dilution series.)
On to `COc1cc2nc(C3CC3)nc(N3CCN(c4ccccc4OC)CC3)c2cc1OC`, for which the Potency is 14.6 µM (active).

As to `C=C1CCC2[C@](C)(CCC[C@@]2(C)C=O)[C@H]1CC/C(C)=C/CO` (stereo not given in full), the Potency was 20.6 µM (active). The same measure, in the same setting: under `CC1(C)CC2C(O)C3=C(CC(C)(O)C2C1)C(=O)OC3O` (stereo not given) stands “inactive”; under `CCC(C)CNCC(=O)N1CCC2SC=CC2C1COc1cccc(C)c1` (stereo not given), 10.3 µM (active); under `O=C(OC[C@H]1O[C@@H](Oc2ccccc2CO)[C@H](O)[C@@H](O)[C@@H]1O)c1ccccc1`, “inactive”. On the same count and under the same terms, under `CS(=O)(=O)NCC1CCC(Nc2nc3c(s2)CCSc2ccccc2-3)CC1` (stereo not given) stands 4.61 µM (active).

As for `COc1cc2c(cc1OC)-c1[nH]nc(Nc3cccc(F)c3)c1C2`, the Potency was 0.0731 µM (active).

Take `NC(=O)C1=C(O)[C@@]2(O)C(=O)C3=C(O)c4c(O)cccc4C[C@H]3C[C@H]2CC1=O`: the Potency is 2.63 µM (active).

For `C=C1/C(=C/C=C2\CCC[C@]3(C)[C@@H]([C@H](C)/C=C/[C@H](O)C4CC4)CC[C@@H]23)C[C@@H](O)C[C@@H]1O`, the Potency is 0.731 µM (active).

With `COc1ccc(/C=C/C(=O)O[C@H]2[C@@H]3C=CO[C@@H](O[C@@H]4O[C@H](CO)[C@@H](O)[C@H](O)[C@H]4O)[C@@H]3[C@@]3(CO)O[C@@H]23)cc1O`, the Potency result was “inactive”. As for `C=C1CCC2C(OC(=O)C2(O)COC(C)=O)C2C(=C)C(O)CC12` (stereo not given), the Potency entry is “inactive”. Regarding `COC1CC(=O)C23C(=O)NC(Cc4c[nH]c5ccccc45)C2C(C)C2(C)OC2C3/C=C/CC(C)CC1O` (stereo not given), the Potency was 4.47 µM (active).

As for `CC(C)=CCC[C@](C)(O)[C@H]1CC[C@]2(C)[C@@H]1[C@H](O)CC1[C@@]3(C)CC[C@H](O)C(C)(C)[C@@H]3[C@@H](O[C@@H]3O[C@H](CO)[C@@H](O)[C@H](O)[C@H]3O[C@@H]3O[C@H](CO)[C@@H](O)[C@H](O)[C@H]3O)C[C@]12C` (stereo not given in full), the Potency entry was “inactive”.

Turning to `C=C1CCC(OC(C)=O)C2(C)CC3(O)OC(=O)C(C)=C3CC12` (stereo not given), the Potency entry is “inactive”. With `CC(C)[C@@](C)(O)[C@@H]1CN(c2nc(-c3[nH]nc4ncccc34)c(F)cc2Cl)CCN1`, the Potency is 0.731 µM (active).

On to `O=C(O)/C=C/c1ccc(-c2ccc(O)c(C34CC5CC(CC(C5)C3)C4)c2)cc1`, for which the Potency is 0.103 µM (active). Same read-out and setting: under `CCOC(=O)[C@H](CCc1ccccc1)N[C@@H](C)C(=O)N1C2CCCCC2C[C@H]1C(=O)O` (stereo not given in full) stands 6.51 µM (active). For the compound `C[C@@H]1O[C@@H](O[C@@H]2[C@@H](O)[C@H](O[C@@H]3[C@@H](O)[C@@H](O)[C@H](O[C@H]4[C@H](OC(=O)[C@]56CCC(C)(C)C[C@H]5C5=CCC7[C@@]8(C)C[C@H](O)[C@H](O[C@@H]9O[C@H](C(=O)O)[C@@H](O)[C@H](O)[C@H]9O)[C@@](C)(CO)C8[C@H](O)C[C@@]7(C)[C@]5(C)C[C@H]6O)O[C@@H](CO)[C@@H]4O)O[C@H]3C)OC[C@H]2O)[C@H](O)[C@H](O)[C@H]1O` (stereo not given in full), the viability, % of control is 95.2% [at 9.25 µM]. Turning to `CC(C)Oc1ccc(-c2nc(-c3cccc4c3CCC4NCCC(=O)O)no2)cc1C#N` (stereo not given), the Potency entry was “inactive”. Same read-out and setting: under `C/C=C1\[C@H](OC2OC(COC3OC(CO)C(O)C(O)C3O)C(O)C(O)C2O)OC=C(C(=O)OC)[C@H]1CC(=O)OCCc1ccc(O)cc1` (stereo not given in full) stands “inactive”; under `CC(=O)CCC1=C(C)C(O[C@@H]2O[C@H](CO)[C@@H](O)[C@H](O)[C@H]2O)C(O)CC1(C)C` (stereo not given in full), “inactive”; under `C=C[C@H]1[C@H](O[C@@H]2O[C@H](CO)[C@@H](O)[C@H](O)[C@H]2O)OC=C(C(=O)OC)[C@H]1C[C@@H]1N[C@H](C(=O)O)Cc2c1[nH]c1ccccc21`, “inactive”. Same read-out and setting: with `CCC(CC)C(=O)OC12C(OC(=O)C(C)C)C(C)C3(O)C(C=C(CO)CC4(O)C(=O)C(C)=CC43)C1C2(C)C` (stereo not given) the figure was 0.01 µM (active); with `COc1ccnc2[nH]cc(C(=O)C(=O)N3CCN(C(=O)c4ccccc4)CC3C)c12` (stereo not given), “inactive”. In the case of `CC1(CO)CC[C@]2(C(=O)O[C@@H]3O[C@H](CO)[C@@H](O)[C@H](O)[C@H]3O)CC[C@]3(C)C(=CCC4[C@@]5(C)C[C@H](O)[C@H](O[C@@H]6OC[C@@H](O)[C@H](O)[C@H]6O)[C@@](C)(CO)C5CC[C@]43C)C2C1` (stereo not given in full), the viability, % of control is 101% [at 9.25 µM].

In the case of `C[C@@H]1O[C@@H](OC[C@H]2O[C@@H](OC(CCCCc3ccc(O)cc3)CCc3ccc(O)cc3)[C@H](O)[C@@H](O)[C@@H]2O)[C@H](O)[C@H](O)[C@H]1O` (stereo not given in full), the Potency entry is “inactive”. Same read-out and setting: with `COc1cc2occc2c(O[C@@H]2O[C@H](CO)[C@@H](O)[C@H](O)[C@H]2O)c1CCC(=O)O` the entry was “inactive”; with `C=C1CCC[C@]2(C)CC/C(=C(/CO)C(=O)OC)C[C@@H]12`, 14.6 µM (active). Still for that read-out and setting: with `COc1cc2nc(N3CCCC3)nc(NCCCCCN3CCCC3)c2cc1OC` the figure was 2.59 µM (active).

In the case of `CC1(C)CCC[C@@]2(C)[C@H]1[C@H](O)C=C(CO)[C@]2(O)CO`, the Potency entry was “inactive”.

On to `CC1CC(O)C2(OC1=O)OC1C(O)C3C4CCC5CC(OC6OC(CO)C(O)C(O)C6OC6OC(C)C(O)C(O)C6O)CCC5(C)C4CCC3(C)C1C2C` (stereo not given), for which the Potency result is “inactive”. On the same count and under the same terms, with `COc1cc(C(C)=O)ccc1O[C@@H]1O[C@H](CO)[C@@H](O)[C@H](O)[C@H]1O` the entry was “inactive”; with `CN(C)C/C=C/C(=O)Nc1cc2c(Nc3ccc(F)c(Cl)c3)ncnc2cc1OC1CCOC1` (stereo not given), 1.3 µM (active); with `CC1=CC(=O)C[C@H]2[C@@H]1CC[C@@H](C)[C@]21CO[C@H](c2ccoc2)C1=O`, “inactive”.

As for `CNc1cc2c(Nc3cccc(Br)c3)ncnc2cn1`, the Potency is 23.1 µM (active). As for `CC1(C)CCC[C@]2(C)[C@H]3CC(=O)O[C@]3(C)CC[C@@H]12`, the Potency entry was “inactive”.

As to `CC(=O)N1c2ccccc2C2(O)CC3C(=O)NC(CC(C)C)C(=O)N3C12` (stereo not given), the Potency entry is “inactive”. Still for that read-out and setting: with `O=C1C[C@]23C=CCN4CCC5c6cc7c(cc6N1[C@@]5(CC2)C43)OCO7` (stereo not given in full) the figure was 14.3 µM (active). As to `CC1CC2(O)OC(=O)C3=C2C(CCC3)[C@@]12C[C@@H](c1ccoc1)OC2=O` (stereo not given in full), the Potency result was “inactive”. Same read-out and setting: under `CC(C)=CCC[C@](C)(O)[C@H]1CC[C@]2(C)[C@@H]1[C@H](O)CC1[C@@]3(C)CC[C@H](O)C(C)(C)C3[C@@H](O[C@@H]3O[C@H](CO)[C@@H](O)[C@H](O)[C@H]3O[C@@H]3OC[C@@H](O)[C@H](O)[C@H]3O)C[C@]12C` (stereo not given in full) stands “inactive”.
